Laboratory results taken from PubChem BioAssay (NCI).
The panel holds about 83,000 compounds, 20% with a hit somewhere; the sample as a whole holds those more often.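 96-well plates, one dose, 48 hours. Percent growth reported; active if below 10.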 Activity calls are given as the source filed them.

Key:
Assay in all cases: NCI-60 one-dose screen, 48 h (100 = growth as untreated, 0 = no growth, -100 = all killed)
Settings in all cases: 10 µM unless noted
[1] = system: DU-145 prostate
[2] = system: K-562 leukemia
[3] = system: MALME-3M melanoma
[4] = system: MDA-MB-231 breast
[5] = system: RXF 393 renal
[6] = system: SF-268 CNS
[7] = system: SF-295 CNS
[8] = system: SF-539 CNS
[9] = system: UACC-257 melanoma
[10] = system: M14 melanoma
[11] = system: HCT-15 colon
[12] = system: HT29 colon
[13] = system: SNB-75 CNS
[14] = system: SNB-19 CNS
[15] = system: U251 CNS
[16] = system: PC-3 prostate
[17] = system: SK-MEL-5 melanoma
[18] = system: UACC-62 melanoma
[19] = system: LOX IMVI melanoma
[20] = system: SK-MEL-28 melanoma

Measured: growth

O=C1/C(=C\c2cccn2Cc2ccc(Cl)cc2)c2ccccc2N1c1c(Cl)cccc1Cl
inactive: [1] 105% | [2] 75.6% | [3] 79.5% | [4] 68.1% | [5] 78.3% | [6] 88.1% | [7] 87.7% | [8] 88.8% | [9] 93.1% | [10] 101% | [11] 61.4% | [12] 85.5% | [13] 82.2% | [14] 87.8% | [15] 75.6% | [16] 57.5% | [17] 66.1% | [18] 71.7% | [19] 91.9% | [20] 91%

COc1ccc([C@@H]2[C@@H](Oc3ccccc3)C(=O)N2c2cc(OC)c(OC)c(OC)c2)cc1F
active: [1] 9.48% | [2] 4.73% | [5] 3.39% | [7] 3.68% | [8] -21.1% | [10] 5.14% | [12] -6.94% | [15] 4.18% | [17] -15.1% | [18] 0.0629%
inactive: [3] 65.5% | [4] 12.4% | [6] 25.3% | [9] 57.3% | [11] 12.7% | [13] 61.4% | [14] 19.9% | [16] 20.7% | [19] 14% | [20] 48.9%

Cc1ccc2nc(CN(CCN(Cc3nc4ccc(C)cc4[nH]3)Cc3nc4ccc(C)cc4[nH]3)Cc3nc4ccc(C)cc4[nH]3)[nH]c2c1
active: [1] -99.6% | [2] -25.7% | [3] -70.4% | [4] -81.7% | [5] -92.5% | [6] -85% | [7] -86.8% | [8] -99.7% | [9] -91.8% | [10] -79.4% | [11] -94.3% | [12] -98.2% | [13] -100% | [14] -100% | [15] -94.1% | [16] -83.4% | [17] -100% | [18] -85.3% | [19] -90.8% | [20] -94.8%

Nc1cc2nc3ccccc3oc-2cc1=O
inactive: [2] 10.6% | [4] 59.8% | [5] 81.1% | [6] 38.5% | [9] 31.7% | [11] 18.2% | [12] 38.8% | [14] 80.8% | [15] 35.6% | [16] 27.8%
active: [1] -97.1% | [3] -45.8% | [7] -11.1% | [8] -20% | [10] -83.6% | [13] -86% | [17] -97.9% | [18] -75.2% | [19] -11.4% | [20] -56.2%

CNC(=O)c1ccccc1Sc1ccc2c(/C=C/c3ccccn3)n[nH]c2c1
active: [2] 6.57% | [5] 2.21% | [8] 3.31% | [19] 8.31%
inactive: [1] 47.5% | [3] 37.2% | [4] 39.7% | [6] 41.9% | [7] 40% | [9] 31.5% | [10] 16.9% | [11] 33.9% | [12] 25.2% | [13] 26.3% | [14] 50.2% | [15] 40.1% | [16] 28.1% | [17] 11.2% | [18] 13% | [20] 40.7%

NNC(=O)Cc1ccccc1
inactive: [1] 104% | [2] 56.6% | [3] 99.7% | [4] 83.7% | [5] 126% | [6] 86.4% | [7] 79.7% | [8] 92.5% | [9] 122% | [10] 74.5% | [11] 82.7% | [12] 101% | [13] 77.8% | [14] 93.1% | [15] 91.8% | [16] 56.9% | [17] 96.9% | [18] 45.8% | [19] 50.7% | [20] 108%

CC(C)(C)c1ccc(Cn2c(-c3nonc3N)nc3ccccc32)cc1
inactive: [1] 83.3% | [2] 19.1% | [3] 82.3% | [4] 81.8% | [5] 77.8% | [6] 75.6% | [7] 71.5% | [8] 89.7% | [9] 76.8% | [10] 66.9% | [11] 49.1% | [12] 41.6% | [13] 61.7% | [14] 77.4% | [15] 64.5% | [16] 67.4% | [17] 74.9% | [18] 69.5% | [19] 70.2% | [20] 72.7%

Cc1ccccc1N1C(c2ccccc2)=NNC12C=CC(=O)c1c(O)cccc12 (stereo not given)
inactive: [1] 94.9% | [2] 63.3% | [3] 75.1% | [4] 73.5% | [5] 115% | [6] 76.7% | [7] 54.5% | [8] 76.2% | [9] 45.3% | [10] 75.5% | [11] 29.5% | [12] 91.7% | [13] 81.7% | [14] 60.8% | [15] 34.9% | [16] 46.7% | [18] 12% | [20] 102%
active: [17] -26.3% | [19] 7.11%

CC(C)CC(NC(=O)OCC1c2ccccc2-c2ccccc21)C(=O)O (stereo not given)
inactive: [1] 116% | [2] 116% | [3] 109% | [4] 103% | [5] 103% | [6] 112% | [7] 77.2% | [8] 104% | [9] 102% | [10] 105% | [11] 105% | [12] 112% | [13] 90.3% | [14] 99.1% | [15] 97.6% | [16] 104% | [17] 101% | [18] 104% | [19] 103% | [20] 105%

[Ag].[Ag].[NH-]S(=O)(=O)c1ccc(N=Nc2cc(N=Nc3ccc(S([NH-])(=O)=O)cc3)c3c(NC(=O)C(Cl)Cl)cccc3c2OC(=O)C(Cl)Cl)cc1.[c-]1nccs1.[c-]1nccs1
inactive: [1] 70.1% | [2] 83.8% | [3] 67.4% | [4] 49.5% | [5] 71.5% | [6] 78.6% | [7] 81.6% | [8] 95.7% | [9] 82.4% | [10] 97.4% | [11] 79% | [12] 76.2% | [13] 51.3% | [15] 75.2% | [16] 48.2% | [17] 35.6% | [18] 91.8% | [19] 78.7% | [20] 89.1%

O=c1cc(-c2ccc3c(c2)OCCO3)oc2cc(Cl)ccc12
inactive: [1] 25.6% | [2] 35.1% | [4] 27.3% | [5] 55.6% | [6] 21.1% | [7] 19.6% | [9] 52.8% | [10] 60.6% | [11] 74.5% | [16] 43.3% | [17] 76.3% | [18] 65.1% | [19] 32.1% | [20] 21.4%
active: [3] -16.3% | [8] -32.7% | [12] -16.8% | [13] -38.5% | [15] 4.26%

O=c1cc(N2CCOCC2)oc2c(-c3ccc4c(c3)OCCO4)csc12
active: [3] -3.44% | [5] -22.5% | [7] 0.878% | [8] 3.65% | [13] -16.6% | [17] -7.05% | [18] -1.9%
inactive: [1] 22.8% | [2] 25.6% | [4] 20.3% | [6] 29.8% | [9] 18.6% | [10] 12.3% | [11] 16.9% | [12] 10.8% | [14] 25.6% | [15] 31.2% | [16] 21.8% | [19] 10.3% | [20] 22.3%

CC(C)c1ccc(Cn2ccc3c4c(N)nc(NC5CC5)nc4ccc32)cc1
active: [1] -89.5% | [2] -69.7% | [3] -91.6% | [4] -89.6% | [5] -90.9% | [6] -77.6% | [7] -82.8% | [8] -91.5% | [9] -77.8% | [10] -86.2% | [11] -80.6% | [12] -76.2% | [13] -94.4% | [15] -95.1% | [16] -82% | [17] -96.1% | [18] -93.1% | [19] -90.2%

Cc1ccc2oc(=O)cc(-c3nc4ccc([N+](=O)[O-])cc4[nH]3)c2c1
inactive: [1] 76.4% | [2] 48.7% | [3] 62.9% | [4] 64.2% | [5] 46.7% | [6] 62.1% | [7] 49.3% | [8] 54% | [9] 62.2% | [10] 64.4% | [11] 59.4% | [12] 70.9% | [13] 70.1% | [15] 41.9% | [16] 48.9% | [17] 28.9% | [18] 39.5% | [19] 67.7% | [20] 63.7%

Cc1ccc(NC(=O)c2nc(S(C)=O)oc2-c2ccc(F)cc2)cc1Nc1nccc(-c2cccnc2)n1 (stereo not given)
active: [2] -16.7% | [5] 7.47% | [11] 0.45% | [12] 1.98% | [19] -72.1%
inactive: [1] 79.4% | [3] 34.7% | [4] 39% | [6] 54.4% | [7] 86.4% | [8] 69.4% | [9] 87.3% | [10] 55.2% | [13] 95.6% | [14] 74.2% | [15] 39.2% | [16] 72.9% | [17] 68.3% | [18] 65% | [20] 76.5%
